From PubChem
Pol iota inh – qHTS for Inhibitors of Polymerase Iota; DNA polymerase iota (Homo sapiens), Q9UNA4; Pol iota fluorescent replication assay, 10 min; Potency, µM (titrated, usually from 115 µM), for inactives: at the top dose activity, negative = inhibition, most hits filed as inhibitors; 1% of 390,000 active; note: potency is the fitted concentration of half-maximal effect
Target sequence (Q9UNA4 whole entry, looked up): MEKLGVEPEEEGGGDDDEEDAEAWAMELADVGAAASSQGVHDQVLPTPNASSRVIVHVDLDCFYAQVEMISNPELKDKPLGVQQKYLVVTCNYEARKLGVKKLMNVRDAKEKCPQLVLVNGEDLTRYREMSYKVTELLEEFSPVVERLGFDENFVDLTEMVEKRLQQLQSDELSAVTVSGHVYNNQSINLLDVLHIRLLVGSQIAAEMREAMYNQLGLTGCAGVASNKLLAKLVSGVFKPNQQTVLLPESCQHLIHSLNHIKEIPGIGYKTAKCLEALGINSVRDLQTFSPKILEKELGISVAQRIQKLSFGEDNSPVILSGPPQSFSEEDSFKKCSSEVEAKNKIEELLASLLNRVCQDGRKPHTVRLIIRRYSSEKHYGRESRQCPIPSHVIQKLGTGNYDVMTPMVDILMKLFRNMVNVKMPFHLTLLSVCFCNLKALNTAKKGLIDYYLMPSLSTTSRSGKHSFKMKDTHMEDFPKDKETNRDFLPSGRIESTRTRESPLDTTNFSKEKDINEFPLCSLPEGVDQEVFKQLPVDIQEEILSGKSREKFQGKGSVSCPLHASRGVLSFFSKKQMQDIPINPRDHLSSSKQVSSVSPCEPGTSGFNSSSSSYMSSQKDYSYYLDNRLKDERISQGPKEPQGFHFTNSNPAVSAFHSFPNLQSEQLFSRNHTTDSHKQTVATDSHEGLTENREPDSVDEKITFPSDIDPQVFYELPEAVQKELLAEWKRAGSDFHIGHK
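Fluorescent replication assay read twice, at 0 min and 10 min after adding 50 nM (final) substrate. Enzyme (10 nM) and compounds were first incubated 15 min at room temperature; enzyme-free buffer wells were negative controls.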
PI5P4Ka inh – qHTS for Inhibitors of phosphatidylinositol 5-phosphate 4-kinase (PI5P4K); Phosphatidylinositol 5-phosphate 4-kinase type-2 alpha (Homo sapiens), P48426; PI5P4Kalpha enzyme, ADP-Glo luminescence, 60 min; hits give low values; max response, %; 1.2% of 330,000 active; active = max response of -50% or lower; inconclusive = between -30% and -50%; inactive = -30% or higher; note: value at the top dose of about 77 µM; % is set by controls: 0 for no effect and ±100 for the full control effect
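Controls without substrate or without enzyme flank wells where PI5P4Kalpha converts substrate using 5 microM ATP (final). Incubation lasts 60 minutes at room temperature; ADP formed is read by ADP-Glo luminescence.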
Pol beta inh – qHTS Assay for Inhibitors of DNA Polymerase Beta | Pol beta primer extension/strand displacement, fluorescence kinetic | Potency, µM (titrated, usually from 114 µM), inactives show top-dose activity change, negative = inhibition, most hits filed as inhibitors | 1.3% of 340,000 active; note: potency is the fitted concentration of half-maximal effect; % is set by controls: 0 for no effect and ±100 for the full control effect
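Pol beta (10 nM) and compounds were preincubated 15 min at room temperature, then 50 nM substrate (final) started primer extension/strand displacement. Reads were taken at 0 and 10 min; concentration-response data were fitted to a four-parameter Hill equation.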
Pol kappa inh-1 – qHTS for Inhibitors of Polymerase Kappa; Potency, µM (highest dose often 107 µM), inactives show at the highest dose activity, negative = inhibition, hits mostly inhibitors; AID 588579, 2011; purified Pol kappa, fluorescent DNA synthesis assay, 10 min; DNA polymerase kappa (Homo sapiens), Q9UBT6; 0.53% of 400,000 active; note: potency is the fitted concentration of half-maximal effect; % is set by controls: 0 for no effect and ±100 for the full control effect
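Here, compound and 10 nM enzyme are combined for 15 min at room temperature; adding 50 nM substrate (final) starts DNA synthesis, tracked by fluorescence at 0 and 10 min against buffer-only wells.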
WRN helicase inh – qHTS for Inhibitors of WRN Helicase. 0.46% of 360,000 active. AID 651768, 2012. WRN helicase unwinding, fluorescent forked duplex, kinetic. Potency, µM (series often up to 114 µM), for the others: top-dose activity change, negative = inhibition, actives largely listed as inhibitors; note: potency is the fitted concentration of half-maximal effect; % is set by controls: 0 for no effect and ±100 for the full control effect; nearly all actives have a fitted effect of over 55% in size
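Enzyme (20 nM final) and test compound sit together 15 min at room temperature before substrate addition. Substrate is a single-forked duplex oligonucleotide (100 nM) labelled with fluorophore and quencher, with 2 mM ATP; helicase unwinding raises red fluorescence, read kinetically.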
Pol eta inh-1 – qHTS for Inhibitors of Polymerase Eta | DNA polymerase eta (Homo sapiens), Q9Y253 | recombinant Pol eta, fluorescent DNA replication assay | Potency, µM (highest dose often 114 µM), without a hit: top-dose activity change, negative = inhibition, most hits filed as inhibitors | 1.2% of 390,000 active; note: potency is the fitted concentration of half-maximal effect; % is set by controls: 0 for no effect and ±100 for the full control effect
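Fluorescent replication assay: 50 nM final substrate added after a 15 min room-temperature compound preincubation with 10 nM enzyme. Signal taken at 0 min and again at 10 min.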
TbPGK inh – qHTS for inhibitors of Phosphogylcerate Kinase: Hit Validation Screen; AID 686980, 2013; shares compounds with Pol kappa inh-1; TbPGK coupled GAPDH assay, Kinase-Glo luminescence; Potency, µM (titrated, usually from 57.5 µM), for the others: at the top dose activity change, negative = inhibition, hits mostly inhibitors; 79% of 500 active; note: potency is the fitted concentration of half-maximal effect; % is set by controls: 0 for no effect and ±100 for the full control effect; nearly all actives have a fitted effect of over 65% in size
Pol iota confirm – qHTS for Inhibitors of Polymerase Iota: Confirmatory Assay for Cherry-picked Compounds; shares compounds with Pol kappa inh-1; Pol iota primer extension, TAMRA/BHQ fluorescence; Potency, µM, actives largely listed as inhibitors; 77% of 1,500 active; AID 720496, 2013; note: potency is the fitted concentration of half-maximal effect
Pol kappa inh-2 – qHTS for Inhibitors of Polymerase Kappa: Confirmatory Assay for Cherry-picked Compounds; 76% of 920 active; purified Pol-kappa, fluorescent strand-displacement substrate; shares compounds with Pol eta inh-1; Potency, µM, hits mostly inhibitors; note: potency is the fitted concentration of half-maximal effect
Pol eta inh-2 – qHTS for Inhibitors of Polymerase Eta: Confirmatory Assay for Cherry-picked Compounds | shares compounds with Pol eta inh-1 | Pol eta primer extension, TAMRA/BHQ fluorescence, 10 min | Potency, µM, most hits filed as inhibitors | 64% of 2,600 active; note: potency is the fitted concentration of half-maximal effect
Starred values were filed as active, the others as inactive; ? = inconclusive; / = not tested or not shown; ! = repeats disagree; [ ] = another dose, or the depositor's remark. In the library only some 2.8% were active in any assay of this set; here they are far more common. Unless noted, calls come from the whole dose curve; as a rule, active = well fitted curve in the direction sought with a large enough effect; inconclusive = small, poorly fitted or top-dose-only effect, or another doubt; inactive = no such curve, though single readings can be large; an effect the other way counts as inactive or inconclusive.

SMILES	Pol iota inh	PI5P4Ka inh	Pol beta inh	Pol kappa inh-1	WRN helicase inh	Pol eta inh-1	Pol iota confirm	Pol eta inh-2	others
CNc1cc(-c2ccccc2C)ncn1	/	/	/	4.7%[60.1 µM]	/	/	/	/
O=c1cc(O)c2sc3nc(-c4cccnc4)cc(C(F)(F)F)c3c2[nH]1	17.8µM*	?	12.6µM*	?	?	?	67*	?
Cn1nc(C(=O)Nc2ccc(S(=O)(=O)N3CCCC3)cc2)ccc1=O	13.7%	-0.6	-10.9%	-4.0%	1.5%	2.3%	/	/
COc1cc2cc(Oc3ccc4ccc(=O)oc4c3)c(=O)oc2cc1OC(=O)/C=C/c1ccccc1	-11.5%	-4.9	11.1%	-20.8%	0.9%	-2.1%	/	/
Cc1ccc(C(=O)Nc2ccc(F)cc2)o1	-1.4%	1.1	?	-13.6%	-16.8%	-13.2%	/	/
O=C1NC(=S)S/C1=C/c1ccc(N2CCOCC2)o1	79.4µM*	-52.6*	14.1µM*	?	25.1µM*	?	37.7*	75.7*	Pol kappa inh-2=84.4*
Cc1c(C#N)c(O)n(C)c(=O)c1N=Nc1ccc(S(N)(=O)=O)cc1	?	-14.6	-14.8%	-15.7%	-9.2%	5.6%	/	/
O=C(O)CCCN1C(=O)/C(=C/c2cn(-c3ccccc3)nc2-c2cccs2)SC1=S	35.5µM*	3.1	22.4µM*	?	50.1µM*	28.2µM*	42.3*	75.7*
Cc1ccc(NC(=O)CN2C(=O)S/C(=C/c3ccc(O)c([N+](=O)[O-])c3)C2=O)cc1C	20µM*	-57.6*	89.1µM*	50.1µM*	79.4µM*	44.7µM*	33.6*	?	Pol kappa inh-2=59.7*
Cc1cc(NC(=O)C(Cl)Cl)cc2c1OCO2	-9.5%	-2.9	/	-1.1%	3.9%	-8.3%	/	/
O=C(C[C@H]1CC[C@@H]2[C@H](COC[C@@H](O)CN2Cc2ccc(Cl)cc2)O1)NCCc1ccccc1	/	-3.9	/	/	-0.9%	/	/	/
CCc1ccc(/C(C)=N/NC(=O)CNC(=O)/C=C/c2ccco2)cc1	5.01µM*	-84.3*	/	31.6µM*	28.2µM*	8.91µM*	15*	21.3*	TbPGK inh=3.26µM*
CCN(CC)CCCNC(=O)c1nn(C)c2c1CS(=O)(=O)c1ccccc1-2	4.8%	/	-8.5%	-13.0%	/	-17.8%	/	/
O=C(NCc1ccncc1)C(=O)NCC1OCCN1S(=O)(=O)c1ccccc1 (stereo not drawn)	/	1.5	/	/	-0.7%	-6.3%	/	/
CCc1ccccc1NC(=O)c1ccc(Cn2nc(N3CCN(c4ccccc4)CC3)ccc2=O)o1	79.4µM*	/	15.8µM*	?	/	-4.4%	?	75.7*	Pol kappa inh-2=33.6*
O=C1CC(=O)NC(SCC(=O)Nc2ccccc2[N+](=O)[O-])=N1	2.82µM*	?	?	39.8µM*	39.8µM*	5.62µM*	11.9*	6.01*	TbPGK inh=10.3µM*
O=C(CSc1nc2ccccc2c(=O)[nH]1)c1ccc(O)c(O)c1	12.6µM*	-56.0*	20µM*	20µM*	14.1µM*	2.51µM*	?	30.1*	TbPGK inh=?;Pol kappa inh-2=18.9*
COc1ccccc1/C=C/c1cncc(/C=C/c2ccccc2OC)c1	8.2%	/	/	-18.6%	/	/	/	/
CN(Cc1ccco1)c1ncnc2ccc(-c3ccoc3)cc12	28.2µM*	/	/	?	/	-26.3%	16.8*	37.9*	Pol kappa inh-2=16.8*
CN(C)CCN(C(=O)C1CCN(S(=O)(=O)c2cccs2)CC1)c1nc2c(F)cccc2s1	-7.0%	4.6	/	-4.5%	-3.7%	-17.8%	/	/
O=C1CC(c2ccccc2)Cc2[nH]c(=O)c(-c3nc(-c4ccc(F)cc4)cs3)cc21 (stereo not drawn)	?	/	-21.0%	-10.9%	/	17.7%	/	/
Cc1occc1C(=O)N/N=C/c1ccc2c(c1)OCO2	-7.1%	-54.3*	28.1%	8.1%	5.1%	-10.2%	/	/	TbPGK inh=16.3µM*
O=C(Nc1ccc(S(=O)(=O)Nc2nccs2)cc1)/C(=C/c1ccccc1Cl)NC(=O)c1ccccc1	-12.9%	-29.3	-1.4%	-25.2%	-25.6%[57.1 µM]	?	/	?
Cc1ccc(C(=O)O/N=C(\N)c2ccccn2)c(Cl)c1	6.5%	-62.0*	17.4%	-6.3%	-2.2%	-0.4%	/	/	TbPGK inh=18.3µM*
C/C(=N\OCc1nc2ccccc2c(=O)n1/N=C/c1cc(C)cc([N+](=O)[O-])c1O)c1ccccc1	7.2%	-0.1	8.3%	-0.6%	4.1%	-0.1%	/	/
SMILES	Pol iota inh	PI5P4Ka inh	Pol beta inh	Pol kappa inh-1	WRN helicase inh	Pol eta inh-1	Pol iota confirm	Pol eta inh-2	others
CC(=O)Nc1ccc(N2CCCCC2)c(C(=O)Nc2cccc(C)c2)c1	-2.2%	/	5.6%	-13.5%	-5.1%	-25.3%	/	/
FC(F)(F)c1cccc(N2CCCCC2)c1	/	-1.5	/	/	7.4%	/	/	/
Cc1ccc(CNC(=O)c2cccc(NC(=O)N3CCSc4ncccc43)c2)cc1	?	/	28.5%	-11.1%[60.1 µM]	/	-8.9%	/	/
Cc1ccc(NC(=O)CN(C)C(=O)Cn2cc(C(F)(F)F)ccc2=O)cc1	-13.4%	-3.3	19.2%[57.1 µM]	-16.8%	-2.9%	-27.0%	/	/
CCN(Cc1ccccc1)C(=O)Cn1c(=O)cc(C)c2c(C)nn(-c3cccc(F)c3)c21	13.1%	/	-0.8%	-23.5%	/	-20.5%	/	/
COC(=O)c1nn(-c2ccc3c(c2)CCN3C(C)=O)cc1O	44.3%	/	-11.9%	-3.8%	-14.5%	-9.0%	/	/	TbPGK inh=20.6µM*
CC(C)OC(=O)c1c(NC(=O)c2cc3nc(-c4ccccc4)cc(C(F)(F)F)n3n2)sc2c1CCCC2	11.8%	/	5.9%	-4.9%[60.1 µM]	/	1.0%	/	/
